Screening results (PubChem)
In the library only some 4.6% were active in any assay of this set; here they are far more common.
FAS-TE inh = FAS thioesterase domain inhibitors, primary screen, biochemical, fluorescence intensity, uHTS; recombinant FAS-TE, OMFH fluorogenic substrate, fluorescence endpoint; inhibition, % at 15 µM; actives 0.67% (n = 360,000);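 active = compounds whose normalised, plate-corrected inhibition of enzyme fluorescence in the single-dose primary screen is 50% or more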;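 note: 0% = DMSO with enzyme and 100% = substrate without enzyme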
proKLK7 act = proKLK7 zymogen activators, primary screen, biochemical, fluorescence intensity | Kallikrein-7 (Homo sapiens), P49862 | purified proKLK7, EDANS-DABCYL substrate fluorescence; 100% is mature enzyme control, 0% vehicle | activation, % at 7 µM | actives 0.9% (n = 370,000) | AID 652039, 2013;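 active = activation above the mean of all tested compounds plus 3 SD, computed per campaign excluding outliers beyond control limits, cut at about 13% in these data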
ADAM10 inh = human ADAM10 inhibitors, primary screen, biochemical, QFRET, HTS; AID 720582, 2013; inhibition, % at 7 µM; Disintegrin and metalloproteinase domain-containing protein 10 (Homo sapiens), O14672; recombinant ADAM10, EDANS/DABCYL FRET peptide cleavage, 3 h; actives 0.62% (n = 370,000);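 active = inhibition above a per-campaign cutoff equal to the mean of compounds falling between control-based bounds plus 3 SD, cut at about 20% in these data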;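 note: 0% = DMSO wells while the 100% control is not disclosed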
ADAM17 inh = ADAM17 inhibitors, primary screen, biochemical, QFRET. Disintegrin and metalloproteinase domain-containing protein 17 (Homo sapiens), P78536. recombinant ADAM17, EDANS/DABCYL FRET peptide cleavage. inhibition, % at 6.95 µM. actives 0.83% (n = 370,000). AID 720648, 2013;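 active = inhibition above the mean of compounds lying between control limits plus 3 SD, set per campaign, cut at about 8.5% in these data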;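 note: 0% = DMSO-only wells as the low control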
Target sequence (P78536 215-824 limits assumed): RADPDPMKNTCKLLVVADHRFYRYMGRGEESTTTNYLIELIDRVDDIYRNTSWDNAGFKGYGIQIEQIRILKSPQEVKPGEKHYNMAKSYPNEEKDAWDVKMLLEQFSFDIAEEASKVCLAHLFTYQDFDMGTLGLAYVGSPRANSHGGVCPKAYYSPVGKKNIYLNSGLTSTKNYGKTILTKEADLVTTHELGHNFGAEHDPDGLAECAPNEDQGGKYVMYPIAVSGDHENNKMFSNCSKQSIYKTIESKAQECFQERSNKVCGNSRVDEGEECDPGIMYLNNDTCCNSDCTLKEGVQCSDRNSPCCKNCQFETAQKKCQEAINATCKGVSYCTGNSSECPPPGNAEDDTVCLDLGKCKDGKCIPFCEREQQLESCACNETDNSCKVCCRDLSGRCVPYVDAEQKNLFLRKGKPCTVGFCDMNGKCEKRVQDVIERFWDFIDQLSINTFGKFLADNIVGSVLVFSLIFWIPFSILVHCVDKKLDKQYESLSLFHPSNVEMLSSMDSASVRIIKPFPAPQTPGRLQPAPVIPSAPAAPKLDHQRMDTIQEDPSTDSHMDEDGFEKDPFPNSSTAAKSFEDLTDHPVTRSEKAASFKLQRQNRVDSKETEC
GRIN3A LBD mod = binders of NR3A ligand-binding domain, primary screen, biophysical, differential scanning fluorimetry, uHTS | NR3A LBD differential scanning fluorimetry, Tm shift; 0% = protein alone, 100% = glycine-bound protein | actives 2.5% (n = 340,000) | Glutamate receptor ionotropic, NMDA 3A (GRIN3A) ligand-binding domain | Tm shift relative to glycine control, % at 25 µM;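 active = melting temperature shift of at least 10% of the positive control shift, at one fixed dose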
FAS-TE inh conf = FAS thioesterase domain inhibitors, confirmation, biochemical, fluorescence intensity, single concentration. inhibition, % at 15 µM. shares compounds with FAS-TE inh. actives 45% (n = 2,300). AID 624325, 2012. recombinant FAS-TE, OMFH fluorogenic substrate;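 active = compounds inhibiting the enzyme by at least 50% at 15 µM in any one of the replicates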;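 note: 0% = enzyme with DMSO only and 100% = wells lacking enzyme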
Starred values were filed as active, the others as inactive; i = inactive; · = no result shown; ! = not confirmed by another sample.

SMILES	FAS-TE inh	proKLK7 act	ADAM10 inh	ADAM17 inh	GRIN3A LBD mod	FAS-TE inh conf
CCCCCCCOC(=O)c1nc(Cl)c(Cl)c(N)c1Cl	54*	0	16	6	2	35
OC(c1ccccc1)c1ncc(-c2ccc(Cl)cc2)[nH]1 (stereo unspecified)	-3	0	0	4	·	·
CC1CC(C)(C)CC2(C1)NC(=O)N(CC(=O)Nc1cc(C(F)(F)F)ccc1N1CCCCC1)C2=O (stereo unspecified)	60*	1	-9	1	-1	4
CCCOc1ccc2c(CC)cc(=O)oc2c1C	16	0	-229	-70	1	·
CC(C)C(=O)N1CC[C@H]2[C@H](CCCN2Cc2ccc(F)cc2)C1	·	0	1	-3	·	·
COc1cc(CCc2ccccc2)c(C(=O)O)c(O)c1C/C=C(/C)CCC=C(C)C	87*	0	16	2	10*	59*
CCOC(=O)c1cc(CC)sc1NC(=O)c1cc([N+](=O)[O-])ccc1N1CCOCC1	61*	0	4	-2	-8	21
CC(C)CNC(=O)OCc1cn(Cc2cc(F)ccc2F)nn1	·	0	-4	-7	·	·
CCN1C(=O)[C@H]2[C@@H](c3ccc(-c4ccc(OC)cc4)c(OC)c3)N3CCCC[C@@]3(C(=O)OC)[C@H]2C1=O	70*	0	11	6	1	22
O=C(O)Cc1ccc(NC(=O)c2ccc3c(c2)C(=O)N(Cc2ccccc2)C3=O)cc1	-53	-1	-5	-1	·	·
C[C@@H]1CCN(C2CC2)S(=O)(=O)c2c(cccc2N2CCC[C@H]2CO)O1	·	0	0	0	·	·
Cn1c(=O)c([N+](=O)[O-])c(N2CCN(Cc3ccc4c(c3)OCO4)CC2)c2ccccc21	86*	0	4	-4	1	54*
Cc1ccc(-c2nnc(SCC(=O)N/N=C/c3c(C)nn(-c4ccccc4)c3C)n2-c2ccc(C)cc2)cc1	62*	0	-5	3	0	16
C=CCNC(=O)CSc1nc2c(c(=O)[nH]1)CCCC2	·	0	-6	3	·	·
COc1ccc(NC(=O)Nc2cc(C)ccc2OC)cc1	2	0	2	0	-23	·
CCOc1cc(S(=O)(=O)Nc2ccc(Cl)cn2)ccc1Cl	-2	1	-11	-4	-7	·
CCC[C@H]1[C@@H](NC(=O)C2CCCCC2)CC[C@@]23CCCN2C(=O)CCC[C@@H]13	·	·	-7	-2	·	·
O=[N+]([O-])c1ccc2ncnc(N3CCN(Cc4ccc5c(c4)OCO5)CC3)c2c1	82*	-1	-5	3	0	87*
CCSc1nc(N)c(NC(=O)c2ccc(Br)o2)c(=O)[nH]1	0	0	-6	-1	0	·
Cc1ccccc1CS(=O)(=O)c1nnc([C@H](Cc2ccccc2)NC(=O)OC(C)(C)C)o1	64*	1	10	4	-4	27*
COc1cc([N+](=O)[O-])cc(/C=N/NC(=O)c2cccnc2)c1O	62*	0	-255	0	-1	74*
O=C1C(Cc2ccccc2)Nc2ncnc(N3CCN(c4ccccc4)CC3)c2N1Cc1ccc(Br)cc1 (stereo unspecified)	83*!	0	-17	-4	-4	15
O=C(NCCN1C(=O)S/C(=C\c2ccc(Cl)c([N+](=O)[O-])c2)C1=O)C1=COCCO1	52*	0	5	1	1	41
CC(C)(C)NC(=O)NC(=O)COC(=O)C1CCN(S(=O)(=O)c2cccs2)CC1	53*	-1	1	-4	0	46*
CC1CCC2(CC1)CCC2NCc1ccc(Br)cc1 (stereo unspecified)	·	·	5	0	·	·
SMILES	FAS-TE inh	proKLK7 act	ADAM10 inh	ADAM17 inh	GRIN3A LBD mod	FAS-TE inh conf
O=C(NCCCc1ccccc1)c1cccc([N+](=O)[O-])c1	67*	0	-6	-3	-6	51*
COc1ccc(C2CC3CN(C4CCCCC4)C(=O)C3N2C)cc1 (stereo unspecified)	·	0	-5	-6	·	·
CC(C)(C)c1ccc(CSc2ccc(S(=O)(=O)N3CCOCC3)cn2)cc1	82*	0	5	-1	4	74*
O=C(Nc1ccccc1)Nc1nc(-c2ccc(Cl)cc2)cs1	-12	0	-9	-4	-8	·
O=C(Nc1cccc([N+](=O)[O-])c1)Nc1ccc2c(c1)CCC2	53*	0	7	1	34*	14
CC(NC(=O)C12CC3CC(CC(C3)C1)C2)C(=O)N/N=C/C1=C(N2CCOCC2)C(=C\c2ccccc2)/CC1 (stereo unspecified)	71*	0	0	0	-8	9
O=C(CSc1ccc([N+](=O)[O-])cc1)NCC1CCCCC1	55*	0	-1	1	2	62*
CC(C)(C)C(=O)OCc1ccc(C2=CC(=O)CC(C)(C)C2=O)cc1	82*	0	-11	-7	·	82*
O=C1OCCN1C(=O)[C@H]1[C@H](c2ccc(F)cc2)C(c2cccc(Cl)c2)=NN1c1ccccc1	59*	-342	i	-266	16*	11
